# Experimental data published in PubChem BioAssay (Tox21).
# Inconclusive results are not listed. Unmarked numbers belong to inactive results. Calls come from the whole dose curve; as a rule, active = well fitted inhibition curve with a large enough effect in the repeat runs; inconclusive = weak or mixed curves, or effect the other way; inactive = no such curve, though single readings can be large or run the other way.
# Assay: qHTS assay to identify small molecule antagonists of the retinoic acid receptor (RAR) signaling pathway (AID 1159552; note: nearly all actives have a fitted effect of over 50% in size)
# Settings: C3RL4 RARE luciferase reporter, retinol-stimulated, 6 h; series mostly up to 92.4 µM; activity, negative = inhibition: at the top concentration
# Excerpt: National Center for Advancing Translational Sciences [NCATS]
# NIH Chemical Genomics Center [NCGC]
# U.S. Environmental Protection Agency [EPA]
# National Institutes of Environmental Health Sciences [NIEHS]
# National Toxicology Program [NTP]
# U.S. Food and Drug Administration [FDA]
# All-trans Retinoic acid (atRA) is the potent natural metabolite of retinol and plays an important role in normal embryonic development and maintenance of cellular phenotype in adult animals. atRA is the activating ligand for the retinoic acid receptors (RARs) which form heterodimers with retinoid X receptors (RXRs) on the retinoic acid response element (RARE). Through activation of the RAR/RXRs nuclear receptors, atRA regulates the transcription of a large number of protein-coding genes and regulatory RNAs. Intracellular levels of atRA are controlled by the retinol signaling pathway (RSP) that regulates the biosynthesis and catabolism of atRA to maintain physiological levels. Chemicals that interfere with the RSP can cause abnormal intracellular levels of atRA and therefore are potential developmental toxicants. To assess compounds for the potential adverse effect on embryonic development through interfering with retinol signaling, a cell-based RARE luciferase reporter gene assay was used. C3RL4 cell line (OARSA/CFSAN/FDA, Laurel, MD) was used to screen Tox21 10K compound library for identifying inhibitors of the RSP.
# Tox21 Assay Protocol Summary:
# C3RL4 cells were seeded at 1,000/well in 4 uL of assay medium into white solid 1,536-well tissue culture plates (Greiner Bio-One North America Inc. Monroe, NC) using a Multidrop Combi (Thermo Scientific, Waltham, MA) dispenser. After incubation at 37 C and 5% CO2 for an overnight, 23 nL of compounds dissolved in DMSO, positive control or DMSO only were transferred by a Pintool station (Kalypsys, San Diego, CA). One ul of 1 uM (final concentration) of Retinol was added right after the compound addition by using a Flying Reagent Dispenser (FRD) (Aurora Discovery, San Diego, CA). After 6 hr incubation at 37 C and 5% CO2, 5 uL of Amplite Luciferase reagent (AAT Bioquest Inc. Sunnyvale, CA) was added to each assay plate using an FRD. Luminescence was quantified on a ViewLux plate reader (PerkinElmer, Waltham, MA) after 30 min incubation at room temperature.
# % is set by controls: 0 for no effect and ±100 for the full control effect.
row,SMILES,"activity, negative = inhibition"
1,CCCCCCC(=O)CCCCCC/C=C/C[C@@H](O)[C@H](O)[C@@](N)(CO)C(=O)O,6.01% [at 19 µM]
2,CCOC(=O)NC(C)(C)Cc1ccc(Cl)cc1,3.79% [at 42.5 µM]
3,CN(CCO)CCO,52.2%
4,ClC(Cl)(Cl)Cl,-17.9%
5,CN1C(=O)COc2c(C(=O)NC3CN4CCC3CC4)cc(Cl)cc21 (stereo not given),-7.94% [at 42.5 µM]
6,O=C(CCl)NCO,6.27%
7,CCC(C)C(C)(COC(N)=O)COC(N)=O (stereo not given),1.25% [at 42.5 µM]
8,CCC(=O)c1ccc(Cl)cc1,8.79%
9,OCC(Cl)CCl (stereo not given),37.1%
10,CC1N=C(N)OC1c1ccccc1 (stereo not given),13.6%
11,CCCOC(=O)Cc1ccc(OCC(=O)N(CC)CC)c(OC)c1,-0.558% [at 42.5 µM]
12,CON(C)C(=O)Nc1ccc(Br)c(Cl)c1,74.7%
13,C=C1CC[C@@]2(O)[C@H]3Cc4ccc(O)c5c4[C@@]2(CCN3CC2CC2)[C@H]1O5,20.5% [at 42.5 µM]
14,CCCC[N+](=O)[O-],28%
15,Cc1ccc2c(c1)C1CN(C)CCC1N2 (stereo not given),-12.3% [at 19 µM]
16,NCC1(CC(=O)O)CCCCC1,5.81% [at 42.5 µM]
17,CCC1(c2cccc(O)c2)CCCCN(C)C1 (stereo not given),0.962% [at 42.5 µM]
18,CC(=O)CN(CC(C)=O)N=O,-4.46%
19,O=C(Cl)c1ccccc1,42%
20,CCCCCCCCSC(=O)Oc1cc(Cl)nnc1-c1ccccc1,-20.9%

row,SMILES,"activity, negative = inhibition"
1,COc1cccc(C=O)c1,1.73%
2,CCCCS(=O)(=O)Cl,17.3%
3,ClCOCCl,6.62%
4,O=[N+]([O-])c1cccc(CCl)c1,0.188%
5,CCN1CCCC1CNC(=O)C(O)(c1ccccc1)c1ccccc1 (stereo not given),7.99% [at 42.5 µM]
6,c1ccc2c(c1)CCNC2,42.2%
7,CC(Cl)(Cl)Cl,-12.5%
8,COP(=O)(OC)O/C(C)=C/C(=O)N(C)C,-0.931%
9,CCCCCCCC(=O)Cl,42.8%
10,C(COCC1CO1)OCC1CO1 (stereo not given),36.7%
11,COc1ccccc1OC,-4.03%
12,CCOP(=O)(CN(CCO)CCO)OCC,-0.774%
13,COc1ccc2c(C(=O)c3ccc(Cl)cc3)c(C)n(CC(=O)O)c2c1,-2.84% [at 42.5 µM]
14,CN(C)CCN(C)C,22.6%
15,C=CC=O,-1.39%
16,CN=CNc1ccc(C)cc1C,-0.969%
17,NC(=O)OCCCc1ccccc1,-2.97% [at 42.5 µM]
18,CCSC(=O)Cl,0.119%
19,CCC1(c2ccccc2)C(=O)N(COC)C(=O)N(COC)C1=O,13.6% [at 42.5 µM]
20,COc1cc(CCN)cc(OC)c1OC,-5.77%
